In ChEMBL document CHEMBL5308504, “Tm Shift (DSF) assay results for EUbOPEN Chemogenomics Library” (2023):
“And” between values parts separate entries of the source, which are not always exact repeats. Identical values can stand only once.

Experiments:
[1] = target: Bromodomain-containing protein 4 (Homo sapiens) (UniProt O60885); details: Compound concentration 20.0 uM, Protein concentration 2.0 uM, Result type QC Liability
[2] = target: T1, Transcription intermediary factor 1-alpha (Homo sapiens) (UniProt O15164); details: Compound concentration 20.0 uM, Protein concentration 2.0 uM, Result type QC Liability
T1 sequence (whole entry): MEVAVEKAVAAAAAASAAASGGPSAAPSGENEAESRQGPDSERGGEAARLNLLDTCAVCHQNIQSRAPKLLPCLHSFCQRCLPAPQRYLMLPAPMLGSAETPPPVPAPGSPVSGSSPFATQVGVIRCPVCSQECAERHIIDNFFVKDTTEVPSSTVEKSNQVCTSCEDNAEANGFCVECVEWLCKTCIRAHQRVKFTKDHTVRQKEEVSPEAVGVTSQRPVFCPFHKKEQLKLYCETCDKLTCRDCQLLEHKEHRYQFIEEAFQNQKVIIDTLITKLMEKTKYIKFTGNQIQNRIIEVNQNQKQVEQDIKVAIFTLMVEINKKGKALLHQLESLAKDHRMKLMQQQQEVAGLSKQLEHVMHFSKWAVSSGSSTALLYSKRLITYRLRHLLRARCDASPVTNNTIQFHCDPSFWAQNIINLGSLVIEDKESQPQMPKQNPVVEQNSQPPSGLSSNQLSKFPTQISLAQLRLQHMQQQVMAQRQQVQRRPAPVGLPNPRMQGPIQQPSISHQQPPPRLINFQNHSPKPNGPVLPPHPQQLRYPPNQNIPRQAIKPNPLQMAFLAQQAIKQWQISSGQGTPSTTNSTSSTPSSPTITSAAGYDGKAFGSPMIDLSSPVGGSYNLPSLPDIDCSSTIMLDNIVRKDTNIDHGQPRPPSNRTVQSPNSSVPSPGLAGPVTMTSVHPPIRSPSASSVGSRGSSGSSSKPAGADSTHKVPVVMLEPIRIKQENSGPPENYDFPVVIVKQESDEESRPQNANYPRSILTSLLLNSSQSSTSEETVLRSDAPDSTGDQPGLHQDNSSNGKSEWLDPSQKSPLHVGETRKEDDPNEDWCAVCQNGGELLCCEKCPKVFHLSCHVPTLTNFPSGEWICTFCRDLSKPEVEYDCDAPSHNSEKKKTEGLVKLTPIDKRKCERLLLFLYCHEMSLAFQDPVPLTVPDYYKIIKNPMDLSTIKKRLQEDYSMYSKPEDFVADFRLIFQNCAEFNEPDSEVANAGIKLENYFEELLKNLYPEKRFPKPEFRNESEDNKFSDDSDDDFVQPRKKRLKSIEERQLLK

| SMILES | ΔTm [1] | ΔTm [2] |
| --- | --- | --- |
| CC#CC(=O)N1CCN(c2nc(-c3ccc(Oc4ccccc4)cc3)c(C(N)=O)s2)CC1 | -3.96 °C | -3.1 °C |
| CN(C)C(=O)Cn1cc(-c2nc(C3(c4ccc(-c5cnc(N)nc5)cc4)CC3)no2)cn1 | -1.16 °C | 0.32 °C |
| CN(C(=O)c1ccccc1)c1ccc2c(c1)[nH]/c(=N\C(=O)c1ccc(Br)s1)n2CCC(N)=O | -2.77 °C | -1.25 °C |
| COc1cc(C)c(S(=O)(=O)N(C)CCOCC(=O)N(C)[C@H]2CCC[C@@H](N3CCN(C)CC3)C2)c(C)c1 | -1.54 °C | 0.17 °C |
| N=C(N)NCCC[C@@H](NC(=O)C(c1ccccc1)c1ccccc1)C(=O)NCc1ccc(CNC(N)=O)cc1 | 0.42 °C | 0.26 °C |
| COc1cc2nc(C)nc(N[C@H](C)c3cc(N)cc(C(F)(F)F)c3)c2cc1O[C@H]1CCOC1 | 0 °C | 0.8 °C |
| CCc1ncnc(N2CCN(C(C)=O)CC2)c1C#Cc1ccc(N)nc1 | -1.64 °C | -3.55 °C |
| OC(c1ccc(-c2ccc(CN3CCN(Cc4ccncc4)CC3)cc2)c(F)c1)(C(F)(F)F)C(F)(F)F | -1.34 °C | -2.91 °C |
| Cn1cnc(Cn2ccc3ccc(CNCc4[nH]c5ccccc5c4[C@H]4NC(=O)c5ccc(O)cc54)cc32)c1 | 0.36 °C | 0.2 °C |
| CCS(=O)(=O)c1cc2cc(C[C@@](O)(CC(C)(C)c3ccc(F)cc3C(N)=O)C(F)(F)F)[nH]c2cn1 | 0.67 °C and -0.3 °C | 0.3 °C and -2.64 °C |
| COc1cc2ncnc(Nc3cccc(O)c3)c2cc1OC | 0.18 °C | -0.88 °C |
| Cc1cnc(Nc2ccc(C(=O)N3CCN(C)CC3)cc2)nc1N[C@@H]1CCC[C@@H]1C(N)=O | -1.32 °C | -3.2 °C |
| CN(C)C(=O)Cn1cc(-c2ccc(-c3nnc4ccccn34)cc2)cn1 | -1.96 °C | 0.35 °C |
| CNc1ncc2cc(-c3ccc(-c4cccc(C)n4)cc3Cl)c(=O)n(C[C@H]3OC[C@H](N)CO3)c2n1 | -1.96 °C | -2.28 °C |
| CC(C)(C)c1cc(NC(=O)c2csc(Nc3ccccn3)n2)no1 | 1.16 °C | 1.12 °C |
| CS(=O)(=O)c1cc(C2(NC(=O)c3cncc4c3cnn4-c3ccc(F)cc3)CC2)ccn1 | -1.64 °C | 0.27 °C |
| Cn1cc(-c2cnc3ccc4ccc(CS(=O)(=O)NCc5ccccn5)cc4c(=O)c3c2)cn1 | -1.72 °C | -0.28 °C |
| Nc1ncnc2[nH]c(-c3ccccc3)nc12 | -1.11 °C | -2.07 °C |

| SMILES | ΔTm [1] | ΔTm [2] |
| --- | --- | --- |
| COc1cc2ncnc(Nc3ccc4c(cnn4Cc4ccccc4)c3)c2cc1OC | -0.65 °C | -2.15 °C |
| COc1cc2nc([C@@H]3CCCS(=O)(=O)C3)n(C)c2cc1NC(=O)c1cccc(C(C)(F)F)n1 | 0.39 °C | 0.7 °C |
| Nc1ncnc2c1c(COc1cccc(Cl)c1)nn2C1CCOCC1 | -0.35 °C | -2.38 °C |
| COc1ccc(-c2c(-c3ccccc3)oc3ncnc(O[C@H](C)CCCCC(=O)O)c23)cc1 | -0.98 °C | -1.53 °C |
| CCC(C(=O)Nc1ccc(-c2cc3ccccc3s2)c(C(N)=O)c1)c1nccs1 (stereo not given) | -0.87 °C | 0.44 °C |
| Nc1ncc2c(n1)-c1c([nH]c3ccc(C4=CCOCC4)cc13)CCC2 | -0.2 °C | 0.27 °C |
| COc1cc(N(C)c2ccnc3ccc(C(F)(F)F)cc23)cc(OC)c1OC | -0.67 °C | -4.07 °C |
| COc1cc(N2CCN(C)CC2)ccc1Nc1ncc2c(n1)N(C)c1ccccc1C(=O)N2CC(F)(F)F | -1.21 °C | -2.27 °C |
| Cc1cc(=O)oc2cc(NC(=O)[C@H](Cc3ccc(I)cc3)NC(=O)[C@H]3N[C@@H]4CC[C@H]3C4)ccc12 | -0.26 °C | 0.3 °C |
| CCOC(=O)c1cc2cc(-c3cc(C(=O)NCc4ccc(C(=O)O)cc4)nn3C)ccc2[nH]1 | -0.14 °C | 0.44 °C |
| CCc1c(-c2ccc3[nH]ncc3c2)cnc(N)c1-c1ccc(O)cc1 | -1.17 °C | -2.74 °C |
| COC(=O)Nc1nc2c(s1)-c1c(c(-c3cccnc3)nn1-c1ccc(C3(N(C)C)CC3)cc1)CC2 | -1.63 °C | -3.18 °C |
| COc1cc(Cl)c(C(=O)N[C@@H](CN[C@H]2CC[C@@H](N)CC2)Cc2ccc(C#N)cc2)cc1-c1ccc(CN[C@H](C)c2ccc(C)cc2)o1 | -1.12 °C | -2.42 °C |
| CCCNc1ccc2ncc(-c3ccncc3)n2n1 | -0.06 °C | -2.61 °C |
| Cc1csc(-c2nnc(Nc3ccc(Oc4ncccc4-c4ccnc(N)n4)cc3)c3ccccc23)c1 | 11.5 °C | -1.04 °C |
| CC1CCN(c2ccnc(NCc3cn(C)cn3)n2)CC1 | -1.06 °C | -0.77 °C |
| Cc1nn(-c2nc3ccc(Cl)c(Cl)c3[nH]2)c(O)c1C1OC(=O)c2ccccc21 (stereo not given) | -4.43 °C | -1.16 °C |
